Our source for the AC50 and outcome values is PubChem BioAssay (EPA / NIEHS).

“And” between values parts separate entries of the source, which are not always exact repeats. Equal values may be shown once. Results filed as inconclusive are left out. Some structures have more than one record in an assay (separate samples or runs), and their calls can disagree. The source made the active and inactive calls. Rule for the calls, unless noted: active = hit-call score of the fitted dose curve at least 0.9, where 1 is the maximum; inconclusive = response in the unintended direction; inactive = score below 0.9.

The target of test [1] is mouse Peroxisome Proliferator-activated Receptor gamma (PPARg), Pparg (gene 19016) (UniProt P37238). The experiment in a line: ATG_mPPARg_XSP2: Attagene TRANS-FACTORIAL Multi-Species (XSP2) HepG2 Assay for mouse Peroxisome Proliferator-activated Receptor gamma (PPARg) (AID 2283830).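 Note: hits are gains in reporter mRNA above DMSO so AC50 marks activation.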 An outline of the steps: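 HepG2 cells transiently transfected with GAL4-UAS reporter units for chimeric NR-Gal4 proteins including mouse PPARg, exposed 24 h; medium contained 3 nM 6-alpha-fluorotestosterone and 1.5 nM norgestrel. Reporter mRNA quantified by RT-PCR, HpaI digestion and capillary electrophoresis, vs DMSO.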

Test [2] deals with Nuclear receptor subfamily 1 group I member 2 (Mus musculus) (UniProt O54915). As to the kind of experiment: ATG_mPXR_XSP2: Attagene TRANS-FACTORIAL Multi-Species (XSP1) HepG2 Assay for mouse Pregnane X Receptor (PXR) (AID 2283831). The procedure, abridged: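 Reporter transcripts were quantified by RT-PCR, FAM primer extension, HpaI digestion and capillary electrophoresis after 24 h of chemical exposure in transiently transfected HepG2 cells carrying chimeric receptor-GAL4 constructs; DMSO served as baseline.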

Test [3] addresses zebrafish Thyroid Hormone Receptor alpha (TRa), thraa (gene 30670) (UniProt Q98867). The experiment in a line: ATG_zfTRa_XSP2: Attagene TRANS-FACTORIAL Multi-Species (XSP1) HepG2 Assay for zebrafish Thyroid Hormone Receptor alpha (TRa) (AID 2283832).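 Note: actives raise zebrafish TRa-Gal4 reporter transcript above DMSO baseline.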 The procedure, abridged:
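Chimeric receptor-Gal4 activity was assessed in transfected human liver HepG2 cells 24 h after dosing, using reporter transcript levels detected by RT-PCR and capillary electrophoresis. DMSO served as baseline.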

Test [4] deals with turtle Thyroid Hormone Receptor, alpha (TRa), gene 101949057. The experiment in a line: ATG_trTRa_XSP2: Attagene TRANS-FACTORIAL Multi-Species (XSP1) HepG2 Assay for turtle Thyroid Hormone Receptor, alpha (TRa) (AID 2283834).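 Note: hits raise reporter mRNA over the DMSO baseline so AC50 marks activators.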 An outline of the steps:
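Transfection of HepG2 with multiple reporter transcription units, then chemical dosing for 24 h. Total RNA was reverse-transcribed, reporter sequences PCR-amplified and FAM-labelled, then sized by capillary electrophoresis. DMSO served as baseline.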

Test [5] in a line: ATG_M_61_XSP2: Attagene TRANS-FACTORIAL Multi-Species (XSP2) HepG2 Assay for M61 Transcription Factor (Internal Marker) (AID 2283835; active = hit-call score of the fitted dose curve at least 0.9, where 1 is the maximum; inactive = score below 0.9;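 note: reporter mRNA of an internal background marker read by RT-PCR and capillary electrophoresis; active means a rise in signal above the DMSO baseline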). An outline of the steps: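 First, HepG2 cells are transfected with reporter units under GAL4-UAS control. Next, chemicals are applied for 24 h. Then total RNA is reverse-transcribed, amplified, fluorescently labelled and sized by capillary electrophoresis, with gain of signal scored against DMSO.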

The target of test [6] is zebrafish Thyroid Hormone Receptor beta (TRb), thrb (gene 30607) (UniProt Q9PVE4). As to the kind of experiment: ATG_zfTRb_XSP2: Attagene TRANS-FACTORIAL Multi-Species (XSP1) HepG2 Assay for zebrafish Thyroid Hormone Receptor beta (TRb) (AID 2283836). An outline of the steps:
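Fluorescence of labelled reporter cDNA fragments, separated by capillary electrophoresis, gives mRNA induction from exogenous NR-Gal4 chimeras in transiently transfected HepG2 cells after 24 h dosing; 3 nM 6-alpha-fluorotestosterone and 1.5 nM norgestrel included in the run.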

Test [7] in a line: ATG_XTT_Cytotoxicity_XSP2: Cytotoxicity Assessment in the Attagene TRANS-FACTORIAL Multi-Species (XSP2) HepG2 Assay (AID 2283837). The procedure, abridged: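 HepG2 cells, transiently transfected with multiple reporter constructs, exposed to chemical for 24 h. Cell number assessed with XTT fluorescence read-out; loss of signal fitted relative to DMSO.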
The target in test [8] is human Thyroid hormone Receptor alpha (TRa), THRA (gene 7067) (UniProt P10827). As to the kind of experiment: ATG_hTRa_XSP2: Attagene TRANS-FACTORIAL Multi-Species (XSP2) HepG2 Assay for human Thyroid hormone Receptor alpha (TRa) (AID 2283838). An outline of the steps: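 HepG2 cells transiently transfected with multiplexed GAL4-UAS reporter units and exogenous NR-GAL4 chimeras; 24 h chemical exposure with 3 nM 6-alpha-fluorotestosterone and 1.5 nM norgestrel present. Reporter mRNA measured by RT-PCR, FAM labelling, HpaI digestion, capillary electrophoresis; gain-of-signal versus DMSO.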

The target in test [9] is frog Thyroid hormone Receptor alpha (TRa), thra-a (gene 397942) (UniProt P15204). The experiment in a line: ATG_frTRa_XSP2: Attagene TRANS-FACTORIAL Multi-Species (XSP2) HepG2 Assay for frog Thyroid hormone Receptor alpha (TRa) (AID 2283839).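 For AC50: AC50 reflects induction of frog TRa-driven reporter mRNA above DMSO baseline.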 An outline of the steps:
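Transfect HepG2 with multiple reporter units (GAL4-UAS), dose chemical, incubate 24 h. Isolate RNA, reverse-transcribe, PCR-amplify reporter, label with 6-FAM by primer extension, digest with HpaI, run capillary electrophoresis; induction scored against DMSO.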

Test [10] relates to zebrafish Peroxisome Proliferator-activated Receptor gamma (PPARg), gene 557037. The experiment in a line: ATG_zfPPARg_XSP2: Attagene TRANS-FACTORIAL Multi-Species (XSP2) HepG2 Assay for zebrafish Peroxisome Proliferator-activated Receptor gamma (PPARg) (AID 2283833).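 Note: actives increase reporter signal over DMSO so AC50 reflects activation.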 An outline of the steps: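 Multi-species TRANS format in HepG2, 24 h dosing; medium also contained 3 nM 6-alpha-fluorotestosterone and 1.5 nM norgestrel to stimulate androgen receptor. Zebrafish PPARg-GAL4 induced reporter mRNA was measured by RT-PCR/capillary electrophoresis.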

mouse Peroxisome Proliferator-activated Receptor gamma (PPARg), Pparg (gene 19016), sequence (P37238 whole entry, looked up, the tested form may be a part): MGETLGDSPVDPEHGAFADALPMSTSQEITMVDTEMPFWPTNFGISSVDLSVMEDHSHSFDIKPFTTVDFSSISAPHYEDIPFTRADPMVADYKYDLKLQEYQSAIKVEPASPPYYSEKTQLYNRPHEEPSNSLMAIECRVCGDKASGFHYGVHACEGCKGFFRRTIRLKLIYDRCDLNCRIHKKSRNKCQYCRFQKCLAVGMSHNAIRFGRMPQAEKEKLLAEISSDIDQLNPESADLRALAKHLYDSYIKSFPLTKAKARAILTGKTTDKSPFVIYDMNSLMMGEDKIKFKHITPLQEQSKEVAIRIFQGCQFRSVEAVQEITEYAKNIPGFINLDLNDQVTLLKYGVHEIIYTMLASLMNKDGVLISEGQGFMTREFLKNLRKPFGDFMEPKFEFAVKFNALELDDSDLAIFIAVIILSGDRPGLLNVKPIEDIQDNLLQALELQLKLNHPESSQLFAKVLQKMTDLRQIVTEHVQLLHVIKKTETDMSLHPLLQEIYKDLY
zebrafish Thyroid Hormone Receptor alpha (TRa), thraa (gene 30670), sequence (Q98867 whole entry, looked up, the tested form may be a part): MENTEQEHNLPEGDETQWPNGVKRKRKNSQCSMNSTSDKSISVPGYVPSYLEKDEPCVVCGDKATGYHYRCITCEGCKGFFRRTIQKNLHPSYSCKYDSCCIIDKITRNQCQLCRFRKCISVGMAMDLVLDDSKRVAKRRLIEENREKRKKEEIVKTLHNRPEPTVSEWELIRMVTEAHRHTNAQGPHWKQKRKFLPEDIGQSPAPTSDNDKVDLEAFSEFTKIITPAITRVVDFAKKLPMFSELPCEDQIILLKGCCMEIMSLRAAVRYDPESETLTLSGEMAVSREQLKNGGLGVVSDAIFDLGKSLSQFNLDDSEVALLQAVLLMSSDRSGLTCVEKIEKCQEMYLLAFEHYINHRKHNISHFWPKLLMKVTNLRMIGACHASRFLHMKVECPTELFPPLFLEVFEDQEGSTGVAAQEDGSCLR
frog Thyroid hormone Receptor alpha (TRa), thra-a (gene 397942), sequence (P15204 whole entry, looked up, the tested form may be a part): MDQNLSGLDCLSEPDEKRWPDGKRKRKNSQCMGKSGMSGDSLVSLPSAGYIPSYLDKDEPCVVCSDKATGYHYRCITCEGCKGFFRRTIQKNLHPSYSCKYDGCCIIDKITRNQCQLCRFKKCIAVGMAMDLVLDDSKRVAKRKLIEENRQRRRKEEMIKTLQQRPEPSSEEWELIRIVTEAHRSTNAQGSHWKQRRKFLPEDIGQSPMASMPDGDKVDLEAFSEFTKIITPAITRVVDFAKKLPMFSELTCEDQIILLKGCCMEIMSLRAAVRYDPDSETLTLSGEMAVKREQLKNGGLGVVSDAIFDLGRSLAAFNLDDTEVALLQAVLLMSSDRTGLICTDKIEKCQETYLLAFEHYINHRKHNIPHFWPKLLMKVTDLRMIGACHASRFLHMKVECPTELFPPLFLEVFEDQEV
human Thyroid hormone Receptor alpha (TRa), THRA (gene 7067), sequence (P10827 whole entry, looked up, the tested form may be a part): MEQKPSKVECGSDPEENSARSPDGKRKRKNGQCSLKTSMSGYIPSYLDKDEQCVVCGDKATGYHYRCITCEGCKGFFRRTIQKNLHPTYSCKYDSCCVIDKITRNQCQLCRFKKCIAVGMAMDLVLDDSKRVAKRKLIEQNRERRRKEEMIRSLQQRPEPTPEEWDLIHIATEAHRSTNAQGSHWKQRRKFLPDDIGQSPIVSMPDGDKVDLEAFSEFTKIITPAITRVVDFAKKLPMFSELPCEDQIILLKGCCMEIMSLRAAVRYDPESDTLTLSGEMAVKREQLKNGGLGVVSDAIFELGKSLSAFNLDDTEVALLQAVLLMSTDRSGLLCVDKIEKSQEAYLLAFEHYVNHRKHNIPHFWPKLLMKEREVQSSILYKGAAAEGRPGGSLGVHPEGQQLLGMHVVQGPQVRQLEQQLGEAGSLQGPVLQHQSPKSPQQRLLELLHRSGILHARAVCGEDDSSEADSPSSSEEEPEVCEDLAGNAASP
zebrafish Thyroid Hormone Receptor beta (TRb), thrb (gene 30607), sequence (Q9PVE4 whole entry, looked up, the tested form may be a part): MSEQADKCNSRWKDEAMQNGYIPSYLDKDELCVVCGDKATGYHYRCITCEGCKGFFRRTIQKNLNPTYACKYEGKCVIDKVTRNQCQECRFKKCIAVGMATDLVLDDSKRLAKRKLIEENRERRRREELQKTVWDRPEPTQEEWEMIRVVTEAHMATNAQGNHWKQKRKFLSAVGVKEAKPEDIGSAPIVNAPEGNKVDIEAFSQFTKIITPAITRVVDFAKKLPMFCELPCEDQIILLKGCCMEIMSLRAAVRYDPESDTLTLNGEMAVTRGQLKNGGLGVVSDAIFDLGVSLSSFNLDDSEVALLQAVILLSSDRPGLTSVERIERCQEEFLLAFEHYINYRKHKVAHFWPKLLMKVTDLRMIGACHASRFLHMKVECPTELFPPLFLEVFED
Nuclear receptor subfamily 1 group I member 2 (Mus musculus), sequence (O54915 whole entry, looked up, the tested form may be a part): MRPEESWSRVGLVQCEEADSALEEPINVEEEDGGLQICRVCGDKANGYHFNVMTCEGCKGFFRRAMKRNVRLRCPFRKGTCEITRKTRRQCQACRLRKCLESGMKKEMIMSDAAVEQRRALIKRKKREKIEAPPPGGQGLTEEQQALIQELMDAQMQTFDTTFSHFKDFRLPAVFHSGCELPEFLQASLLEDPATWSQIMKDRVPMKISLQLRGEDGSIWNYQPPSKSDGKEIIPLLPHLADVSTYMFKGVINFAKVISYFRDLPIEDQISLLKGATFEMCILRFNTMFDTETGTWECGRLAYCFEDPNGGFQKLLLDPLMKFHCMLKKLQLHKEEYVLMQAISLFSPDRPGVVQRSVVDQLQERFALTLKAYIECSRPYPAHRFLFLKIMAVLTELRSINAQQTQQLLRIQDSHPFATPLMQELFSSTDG

What is called AC50 is the concentration giving half of the maximal activity seen. As to `O=S(=O)(c1ccc(O)cc1)c1ccc(O)cc1`, the AC50 in [1] is 33.1 µM (active) and 63.1 µM (active); in test [9], 100 µM (active). Besides, the molecule was called inactive in test [2], in test [3], in test [4], in test [5], in test [6] and in test [7]. For the same molecule, the outcome in test [8] was inactive.

With `CCCCc1ccc(O)cc1`, in [1], the AC50 was 74.6 µM (active) and 93.5 µM (active). For the same molecule, the molecule was classed as inactive in [2], in test [3], in test [10], in test [5], in test [6] and in [7]. Also, the molecule was classed as inactive in test [8].

Turning to `CCC(C)(C)c1ccc(O)cc1`, the result in test [1], in test [2], in [3], in test [6], in test [7] and in [9] was inactive. Further, the AC50 in test [10] was 165 µM (active) and 100 µM (active).

Consider `O=P(Oc1ccccc1)(Oc1ccccc1)Oc1ccccc1`, for which the figures for the AC50 in test [1], in test [2] and in [10] were 5.79 µM (active), 0.303 µM (active) and 9.78 µM (active), respectively. For the same molecule, the outcome in test [3], in test [4], in test [5] and in test [6] was inactive.

For the molecule `CC(C)(C)c1ccc(O)cc1`, the outcome in [1], in [3], in test [10], in test [4], in [5] and in test [6] was inactive. The molecule was classed as inactive in [9].

Consider `c1ccc2c(c1)Nc1ccccc1S2`, for which the AC50 in [1] was 27.6 µM (active) and 21.1 µM (active); in test [2], 4.49 µM (active). Moreover, the call in test [2], in test [3], in test [10], in test [4], in [5] and in test [6] was inactive. In addition, the molecule was classed as inactive in test [7], in test [8] and in [9].
